From PubChem BioAssay AID1619 (SRMLSC, 2009)
In all, about 220,000 compounds went through this assay and about 830 (0.38%) were called active.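 The calls were made as follows: active = compound inhibiting the enzyme by more than half at any dose during confirmatory dose-response retesting; inconclusive = strong single-dose inhibitors picked by rank but not retested; inactive = the rest.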 Only a sample is shown. Results with a measured potency or affinity are listed apart.

target: Leucine aminopeptidase (Plasmodium falciparum (isolate 3D7)) (UniProt Q8IL11); assay: P. falciparum M17LAP inhibitors, primary screen, biochemical, fluorogenic H-Leu-NHMec substrate, 1536-well (AID 1619); conditions: recombinant M17LAP, H-Leu-NHMec fluorogenic kinetic assay; at 30 µM; active compounds read high;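 also: plate controls were full reaction with DMSO carrier for no effect and no enzyme background for full effect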
Sequence (Q8IL11 whole entry, looked up): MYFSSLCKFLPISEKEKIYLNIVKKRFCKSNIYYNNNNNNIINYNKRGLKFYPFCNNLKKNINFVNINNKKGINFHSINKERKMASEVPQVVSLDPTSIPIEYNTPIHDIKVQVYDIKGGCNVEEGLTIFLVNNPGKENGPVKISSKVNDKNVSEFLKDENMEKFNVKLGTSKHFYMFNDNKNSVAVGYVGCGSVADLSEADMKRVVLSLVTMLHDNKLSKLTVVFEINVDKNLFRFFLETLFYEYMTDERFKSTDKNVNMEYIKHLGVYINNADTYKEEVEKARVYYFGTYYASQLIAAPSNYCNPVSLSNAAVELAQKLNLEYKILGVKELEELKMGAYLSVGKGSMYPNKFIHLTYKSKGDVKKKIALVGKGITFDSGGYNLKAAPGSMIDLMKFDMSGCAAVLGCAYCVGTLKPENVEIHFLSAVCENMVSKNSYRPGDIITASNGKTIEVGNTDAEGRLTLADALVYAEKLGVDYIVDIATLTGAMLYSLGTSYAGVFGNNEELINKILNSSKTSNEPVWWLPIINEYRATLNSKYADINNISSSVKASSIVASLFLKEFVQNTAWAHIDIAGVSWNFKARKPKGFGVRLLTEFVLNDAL

inhibition, inactive:
Cc1cc(C)n(CC(=O)c2cccc([N+](=O)[O-])c2)n1 7.13%
CNC(=O)c1nc(C)c(C2(C)CC(c3cccc([N+](=O)[O-])c3)=NO2)s1 (centres undefined) 11.9%
Cn1c(=O)n(C/C=C/c2ccccc2)c(=O)c2c1nc1n2CCCN1c1ccc(F)cc1 -5.1%
O=C(C1=C[C@@H](c2ccc(Br)cc2)C[C@@H](OCCCCO)O1)N1CCN(Cc2ccccc2)CC1 -0.63%
Cc1nn(C)cc1S(=O)(=O)N1CCN(Cc2ccc(F)cc2Cl)CC1 3.03%
CN1CCC(=NNC(=O)CN(c2cccc(Br)c2)S(C)(=O)=O)CC1 12.4%
CCOc1ccc(C(=O)NCc2ccccc2)cc1Br 5.79%
CCOCCOC(=O)C1=C(C)N(C)C(=O)NC1c1cc(Cl)c(O)c(OC)c1 (centres undefined) 2.91%
NS(=O)(=O)c1ccc(NCC2COc3ccccc3O2)c([N+](=O)[O-])c1 (centres undefined) 0.14%
C=CCn1c(SCC(=O)O)nnc1-c1cccs1 0.97%
CCn1c(SCC(=O)c2ccc(NS(=O)(=O)c3ccccc3)cc2)nnc1-c1cccs1 37%
CCC(=O)Nc1ccc(C(=O)CSc2nnc(-c3ccccc3F)n2C2CC2)cc1 4.72%
Cc1ccccc1OCc1nc2ccccc2c(=O)n1N -9.96%
CCOc1ccc(S(=O)(=O)Nc2ccc(O)c(Sc3ncn[nH]3)c2)cc1 71.4%
COc1ccc(OC)c(S(=O)(=O)Nc2ccc(O)c(Sc3ncn[nH]3)c2)c1 38.9%
Nc1c([N+](=O)[O-])cnnc1-c1ccccc1 -9.73%
Cc1n[nH]c(C)c1CNCc1c(C(=O)N2CCCCCCC2)nc2ccc(Cl)cn12 -4.57%
COc1ccc(NC(=O)CSc2nnc(NC(C)=O)s2)c([N+](=O)[O-])c1 11.8%
CCOc1ccc(/C=C2\SC(=S)N(NS(=O)(=O)c3ccc(C)cc3)C2=O)cc1OC 21.5%
CCOc1ccc(/C=C2\SC(=S)N(NS(=O)(=O)c3ccccc3)C2=O)cc1OC 43.7%
CCOc1ccc(/C=C2\SC(=S)N(C(C(=O)O)c3ccccc3)C2=O)cc1OC (centres undefined) 30.6%
COc1cc(/C=C2\SC(=S)N(NS(=O)(=O)c3ccccc3)C2=O)cc(OC)c1OC 27.3%
COc1cc(/C=C2\SC(=S)N(NS(=O)(=O)c3ccc(C)cc3)C2=O)cc(OC)c1OC 19.5%
CCOc1ccc(/C=C2/SC(=S)N(C(C(=O)O)c3ccccc3)C2=O)cc1OCC (centres undefined) 21.4%
